Source: PubChem BioAssay (several laboratories)
FadD28 binding = M. tuberculosis FadD28 bisubstrate binding inhibition; FadD28 bisubstrate probe binding, fluorescence polarization; actives 0.22% (n = 360,000); inhibition, % at 12.5 µM; in the data active = inhibition above about 8.5%, passing the limit was not always enough
Mtb FBA inh = inhibits M. tuberculosis FBA enzyme; purified M. tuberculosis FBA, fluorescence read-out; actives 2.3% (n = 360,000); inhibition, % at 1 µM;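 note: 0% = vehicle and 100% = reference inhibitor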
Rv3671c protease = Rv3671c (M. tuberculosis) protease inhibition; actives 0.048% (n = 320,000); inhibition, % at 5.96 µM; in the data active = inhibition above about 38%;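 note: extracellular domain of Rv3671c used as enzyme; 0% = enzyme with DMSO and 100% = no enzyme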
Target sequence (P9WHR9 whole entry, looked up, the tested form may be a part): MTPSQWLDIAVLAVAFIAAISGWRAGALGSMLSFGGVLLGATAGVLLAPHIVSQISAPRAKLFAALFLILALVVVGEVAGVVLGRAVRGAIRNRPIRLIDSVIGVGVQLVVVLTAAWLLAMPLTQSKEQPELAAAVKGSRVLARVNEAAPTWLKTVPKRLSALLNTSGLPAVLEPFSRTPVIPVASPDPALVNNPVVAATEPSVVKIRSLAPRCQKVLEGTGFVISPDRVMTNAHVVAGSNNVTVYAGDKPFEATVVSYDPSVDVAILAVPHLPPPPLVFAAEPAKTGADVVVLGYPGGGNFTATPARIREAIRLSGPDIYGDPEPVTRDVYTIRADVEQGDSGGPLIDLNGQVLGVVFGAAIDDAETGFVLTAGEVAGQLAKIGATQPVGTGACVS
Mtb BioA inh = inhibitors of Mycobacterium tuberculosis BioA enzyme; actives 0.096% (n = 360,000); purified M. tuberculosis BioA enzyme, plate reader; inhibition, % at 9.99 µM; in the data active = inhibition above about 40%
GDH-TPI counter-1 = GDH-TPI coupled enzyme inhibition counter-screen; inhibition, % at 4.8 µM; GDH-TPI coupled enzyme counterscreen, NADH absorbance; actives 1.2% (n = 360,000); AID 588335; in the data active = inhibition above about 30%;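 note: 0% = DMSO wells and 100% = wells lacking the enzyme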
Mtb FBA confirm = Mtb FBA inhibition, confirmed; shares compounds with Mtb FBA inh; purified M. tuberculosis FBA, fluorescence read-out; inhibition, % at 1 µM; actives 78% (n = 5,600);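 note: 0% = vehicle wells and 100% = reference inhibitor wells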
GDH-TPI counter-2 = inhibits GDH-TPI coupling enzymes, flagging Mtb FBA hits | shares compounds with Mtb FBA inh | actives 81% (n = 5,600) | GDH-TPI coupled enzyme counterscreen, fluorescence | inhibition, % at 1 µM; in the data active = inhibition above about 10%
GDH-TPI DR = inhibits GDH-TPI coupling enzymes in dose response; shares compounds with Mtb FBA inh; GDH-TPI coupled enzyme assay, fluorescence, artifact counterscreen; IC50, µM; actives 79% (n = 170); AID 652145; call rule not given here
Active calls of the source: *; nt = no result given; + = active, no number. Most compounds without a hit are left out; they make up all but 3% or so of the library. Cut-off read from the data, not from the text of the source, unless noted: active = inhibition above about 27%; inactive = the rest.

SMILES	FadD28 binding	Mtb FBA inh	Rv3671c protease	Mtb BioA inh	GDH-TPI counter-1	Mtb FBA confirm	GDH-TPI counter-2	others
COc1cccc(NC(=O)N[C@@H]2CC[C@@H](CC(=O)NCc3ccccn3)O[C@@H]2CO)c1	nt	nt	nt	2	nt	nt	nt
O=C(N/N=C\c1ccc[nH]1)c1cncc(Br)c1	1	4	8	-2	26	nt	nt
CCCCc1cc(=O)oc2cc(C)cc(OC(C)C(=O)NC(Cc3c[nH]c4ccc(O)cc34)C(=O)O)c12 (stereo unspecified)	1	37*	-2	0	16	132*	102*
COc1cc(-n2c(N)c(C(=O)NCc3ccco3)c3nc4ccccc4nc32)cc(OC)c1OC	-1	14	-1	nt	12	nt	nt
CNc1nc(NCc2ccccc2)c2sccc2n1	-1	7	nt	2	6	nt	nt
CCOC(=O)NN1C(=O)c2ccccc2NC1C (stereo unspecified)	0	72*	8	3	0	146*	116*
COCCNC(=S)N/N=C(\C)c1ccccc1OC	-3	-3	-3	-2	1	nt	nt
CC(C)N(C[C@H]1N[C@@H](CO)[C@H]1c1ccccc1)C(=O)c1ccccc1	nt	nt	nt	2	nt	nt	nt
COC(=O)C1=CN(c2ccc(F)cc2)C=C(C(=O)OC)C1c1ccc(O)cc1	nt	71*	1	5	9	96*	82*
Nn1c(SCC(=O)Nc2nnc(-c3ccccc3)o2)nnc1C1CC1	2	45*	-2	-1	8	-1	-2
CN(C)C(=O)C[C@H]1CC[C@@H](NC(=O)c2ccc(F)cc2)[C@@H](CO)O1	nt	nt	nt	-1	nt	nt	nt
CCCc1c2ccccc2nc2ccccc12	-6	50*	2	-1	8	38*	34*
COc1ccc(NC(=O)N(C)C[C@H]2Oc3ncc(-c4ccc(C#N)cc4)cc3C(=O)N([C@H](C)CO)C[C@@H]2C)cc1	nt	nt	nt	4	nt	nt	nt
CCCOc1ccc(-c2nc(C#N)c(N3CCN(C)CC3)o2)cc1	2	40*	-2	-2	4	-5	1
C=CCOC(=O)COc1ccc2c3c(c(=O)oc2c1)CCCC3	0	40*	nt	2	15	62*	41*
CCCn1c(=O)c(C(=O)c2ccccc2)nc2ccccc21	-3	-3	1	1	20	nt	nt
Cc1cccn2c(=O)c3cc(C(=O)NC4CCCCC4)c(=N)n(Cc4ccccc4)c3nc12	0	62*	4	1	4	103*	89*
Cc1cc(OCC(=O)NCCCn2ccnc2)c2c(C)cc(=O)oc2c1	-3	78*	-2	0	10	108*	74*
c1ccn2cc(-c3ccc4c(c3)OCCO4)nc2c1	0	80*	-7	nt	7	91*	90*
O=C(Nc1ccc(Cl)cc1)N[C@H]1CC[C@@H](CCNS(=O)(=O)c2ccccc2F)O[C@H]1CO	nt	nt	nt	2	nt	nt	nt
CCN1CCN(Cc2ccc(NC(=O)c3ccc(C)c(NC(=O)c4ccc5n[nH]nc5c4)c3)cc2C(F)(F)F)CC1	-4	2	7	7	8	nt	nt
Cc1c(CCC(=O)O)c(=O)oc2cc3oc4c(c3cc12)CCCC4	-3	5	5	nt	11	nt	nt
CN(Cc1cnccn1)C(=O)CC1C(=O)NCCN1Cc1cccc(F)c1 (stereo unspecified)	0	0	3	0	-5	nt	nt
COc1ccc2[nH]c3c(c2c1)CCNC3=O	-5	88*	9	0	2	44*	36*
CCOC(=O)/C(C#N)=C/c1c(N2CCN(CC)CC2)nc2c(C)cccn2c1=O	0	3	-3	-4	10	nt	nt
SMILES	FadD28 binding	Mtb FBA inh	Rv3671c protease	Mtb BioA inh	GDH-TPI counter-1	Mtb FBA confirm	GDH-TPI counter-2	others
CC(C)(C)c1ccc(/C=N/NC(=S)NCc2ccccc2)cc1	-1	-1	-10	nt	13	nt	nt
CN1c2ccc(-c3ccccc3F)cc2[C@@H]2[C@@H](CCN2C(=O)CN2CCOCC2)[C@@H]1CO	nt	nt	nt	3	nt	nt	nt
Cc1c(C)c2ccc(OCC(=O)N[C@@H](Cc3ccccc3)C(=O)O)cc2oc1=O	0	77*	-2	0	12	95*	81*
CCCCNc1ncnc2sc3c(c12)CCN(CCC)C3	nt	34*	5	5	9	99*	89*
Cc1oc2c(CN3CCOCC3)c(O)ccc2c(=O)c1-c1ccc(Br)cc1	-4	68*	8	39	10	4	-4
Nc1nc(N)nc(-c2ccccc2)n1	-2	6	12	-1	7	nt	nt
COc1ccc(Cn2c(=N)c(C(=O)NCC3CCCO3)cc3c(=O)n4ccccc4nc32)cc1 (stereo unspecified)	-2	9	-11	6	15	nt	nt
Cc1cc(=O)n2[nH]c(C(F)(F)F)c(-c3ccccc3)c2n1	-2	64*	-9	0	1	165*	135*
Cc1ccc2nc(SCc3cn4cccnc4n3)[nH]c2c1	-6	3	-2	7	-5	nt	nt
CCOc1ccc(C(C(=O)NCC2CCCO2)N(C(=O)c2snc(C(N)=O)c2N)c2cccc(F)c2)cc1 (stereo unspecified)	nt	34*	-4	0	9	91*	72*
Cc1c(CCC(=O)N2CCC(C(=O)NCCCCCC(=O)O)CC2)c(=O)oc2cc3oc4c(c3cc12)CCCC4	-4	4	5	-1	3	nt	nt
Nc1c(C(=O)NCCN2CCOCC2)c2nc3ccccc3nc2n1-c1ccc2c(c1)OCO2	-1	4	3	-2	22	nt	nt
Cc1cc(C)c2nc(-c3ccccn3)cc(C(=O)NCc3ccco3)c2c1	-3	51*	-10	2	13	+	199*
COc1ccc(C2C(C#N)=C(N)OC3=C2C(=O)CC(C)(C)C3)cc1Cn1nc(C)c([N+](=O)[O-])c1C (stereo unspecified)	-3	39*	-18	nt	-4	54*	47*
COCC(=O)NCc1ccc2c(c1)cc(C)n2C	0	3	-8	nt	14	nt	nt
CC(=O)Nc1ccc(C(=O)NCCc2ccccc2)cc1	-1	-2	0	nt	1	nt	nt
CN(Cc1cnccn1)C(=O)CC1C(=O)NCCN1Cc1cccc(Oc2ccccc2)c1 (stereo unspecified)	-3	28*	4	0	5	85*	77*
COc1ccc(NC(=O)N(C)C[C@H]2OCCCC[C@H](C)Oc3ccc(NC(=O)c4ccccc4)cc3C(=O)N([C@@H](C)CO)C[C@@H]2C)cc1	nt	nt	nt	1	nt	nt	nt
CCCCN(CC)CCNC(=O)c1cc2c(-c3ccccc3F)nn(C)c2s1	-3	46*	0	0	4	47*	35*
Cc1cc(C)n2cc(CSc3ncccc3C(=O)O)nc2n1	0	82*	-4	-4	1	199*	179*
CC(C)NC(=O)Nc1ccc2c(c1)C(=O)N([C@@H](C)CO)C[C@@H](C)[C@@H](CN(C)Cc1ccccc1)OCCCC[C@@H](C)O2	nt	nt	nt	-1	nt	nt	nt
COc1ccccc1CNC(=O)C[C@H]1CC[C@H]2[C@@H](COC[C@@H](O)CN2C(=O)Nc2ccccc2)O1	nt	nt	nt	-1	nt	nt	nt
